From PubChem BioAssay (NCATS) come the findings set out here.

The target of assay [1] is Aldehyde dehydrogenase, mitochondrial (Homo sapiens) (UniProt P05091). Nature of the assay: qHTS for Inhibitors of the Aldehyde Dehydrogenase Family (ALDH2) Primary screen (AID 2061308;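 also: plate controls were vehicle for no effect and reference inhibitor for full effect; nearly all actives have a fitted effect of over 55% in size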). (In general: Quantitative high-throughput screening tests each substance at several concentrations.)
Assay [2] deals with Retinaldehyde dehydrogenase 3 (Homo sapiens) (UniProt P47895). Nature of the assay: qHTS for Inhibitors of the Aldehyde Dehydrogenase Family (ALDH1A3) Primary screen (AID 2061315).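 Also: plate controls were DMSO vehicle for no effect and reference inhibitor for full effect.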

Records with an inconclusive call do not appear. Values without a mark were called inactive. Activity calls are given as the source filed them. Calls follow the shape of the dose curve; as a rule, active = well fitted curve in the direction sought with a large enough effect; inconclusive = small, poorly fitted or top-dose-only effect, or another doubt; inactive = no such curve, though single readings can be large; an effect the other way counts as inactive or inconclusive.

With `Cc1ccc(OCCn2c(CCNC(=O)c3ccc(F)cc3F)nc3ccccc32)cc1`, the Potency entry in assay [1] and in assay [2] was “inactive” in each case.
`Cc1ccc(S(=O)(=O)NCC(=O)Nc2nc(-c3ccccc3)cs2)cc1`: the Potency entry in assay [1] and in assay [2] was “inactive” throughout.
For `O=C(NCc1cccnc1)C1CCN(S(=O)(=O)c2cccs2)CC1`, the Potency result in assay [1] and in assay [2] was “inactive” each time.
In the case of `O=C(Nc1nnc(-c2ccncc2)s1)Nc1cc(C(F)(F)F)ccc1F`, the Potency result in assay [1] and in assay [2] was “inactive” throughout.
Take `COCCN(CCOC)c1nc(C)nc2c1nc(-c1ccccc1)n2CCN1CCOCC1`: the Potency entry in assay [1] and in assay [2] was “inactive” throughout.
On to `CCC(OC(=O)c1ccc(S(C)(=O)=O)c([N+](=O)[O-])c1)C(=O)NC1C2CC3CC(C2)CC1C3` (centres undefined), for which the Potency entry in assay [1] and in assay [2] was “inactive” in each case.
With `CCCn1c(C)nc2c(NCC(C)(C)CN(C)C)nc(C)nc21`, the Potency entry in assay [1] and in assay [2] was “inactive” each time.
For the compound `Cc1noc(C)c1-c1ccc2ncnc(NCc3cc(F)cc(F)c3)c2c1`, the Potency result in assay [1] and in assay [2] was “inactive” each time.
Turning to `O=C(NC(c1ccco1)c1cc(Cl)c2cccnc2c1O)c1ccsc1` (centres undefined), the Potency result in assay [1] and in assay [2] was “inactive” throughout.
For `CC(C)(C)OC(=O)Cc1nnc(C(C(=O)OCc2ccccc2)c2ccccc2)o1` (centres undefined), the Potency entry in assay [1] and in assay [2] was “inactive” each time.
As to `Cc1cccc(CNc2ncnc3ccc(-c4cccc(Cl)c4)cc23)c1`, the Potency entry in assay [1] and in assay [2] was “inactive” throughout.
Turning to `CC1(C)CC[C@]2(C(=O)O)CC[C@]3(C)C(=CCC4[C@@]5(C)CC[C@H](O[C@@H]6O[C@H](C(=O)O)[C@@H](O)[C@H](O[C@@H]7O[C@H](CO)[C@H](O)[C@H](O)[C@H]7O)[C@H]6O[C@@H]6O[C@H](CO)[C@@H](O)[C@H](O)[C@H]6O)C(C)(C)C5CC[C@]43C)[C@@H]2C1` (some centres undefined), the activity change, negative = inhibition is -3.97% [at 11.2 µM] in assay [1] and 11.9% [at 11.2 µM] in assay [2].
As to `Fc1cc(Nc2nc(-c3ccncc3)nc3ccccc23)ccc1-c1ccc2[nH]ncc2c1`, the Potency result in assay [1] and in assay [2] was “inactive” each time.
Consider `O=S(=O)(c1ccc2c(c1)OCCO2)N1CCN(S(=O)(=O)c2c(F)cccc2F)CC1`, for which the Potency entry in assay [1] and in assay [2] was “inactive” in each case.
Regarding `Nc1ccc(S(=O)(=O)N2CCCN(S(=O)(=O)c3ccc4c(c3)OCCO4)CC2)cc1`, the Potency result in assay [1] and in assay [2] was “inactive” throughout.
As for `C/C1=C\CCC2=CC(OC2=O)C(C)(C)/C=C/C1=O` (centres undefined), the Potency entry in assay [1] and in assay [2] was “inactive” each time.
Take `Cc1cc2c(s1)c1cnn(Cc3ccc(S(C)(=O)=O)cc3)c(=O)c1n2C`: the Potency result in assay [1] and in assay [2] was “inactive” in each case.
With `COc1ccccc1NC(=O)C(OC(=O)CNC(=O)c1ccccc1)c1ccccc1` (centres undefined), the Potency result in assay [1] and in assay [2] was “inactive” each time.
For `Cc1cc(-c2nnc3n2CCCCC3)c(C)n1-c1cccc(C(F)(F)F)c1`, the Potency result in assay [1] and in assay [2] was “inactive” throughout.
For the compound `CC(=O)O[C@@H]1C=C2[C@H](CC[C@@]3(C)[C@@]2(O)CC[C@H]2Cc4c([nH]c5ccccc45)[C@@]23C)O[C@@H]1C(C)(C)O`, the Potency result in assay [1] and in assay [2] was “inactive” each time.
For the compound `O=C(Nc1ccc(F)c(C(F)(F)F)c1)Nc1nc(-c2ccncc2)cs1`, the Potency entry in assay [1] and in assay [2] was “inactive” in each case.
On to `Cn1c2cc(CO)sc2c2cnn(Cc3ccccc3F)c(=O)c21`, for which the Potency result in assay [1] and in assay [2] was “inactive” throughout.
On to `Oc1ccc(CCc2ccccc2F)c2cccnc12`, for which the Potency result in assay [1] and in assay [2] was “inactive” in each case.
For `Cc1ccc(-c2cc(C(=O)Nc3ccccc3Cl)c3ccccc3n2)cc1C`, the Potency result in assay [1] and in assay [2] was “inactive” throughout.
With `CC(=O)c1ccc(N2CCN(S(=O)(=O)c3ccc4c(c3)CCCN4C(C)=O)CC2)cc1`, the Potency result in assay [1] and in assay [2] was “inactive” in each case.
As to `O=S(=O)(c1ccc2c(c1)OCCO2)N1CCN(S(=O)(=O)c2c(Cl)cc(C(F)(F)F)cc2Cl)CC1`, the Potency entry in assay [1] and in assay [2] was “inactive” throughout.
Consider `O=C(Nc1ccc(F)c(C(F)(F)F)c1)Nc1ccc(-c2ccncc2)s1`, for which the Potency result in assay [1] and in assay [2] was “inactive” in each case.
Consider `O=C(COC(=O)CNC(=O)c1ccccc1)Nc1cc(C(F)(F)F)ccc1Cl`, for which the Potency entry in assay [1] and in assay [2] was “inactive” in each case.
Take `CC(C)(C)NC(=O)N1CCC(C(=O)Nc2ccc([S+](=O)([O-])Nc3nccs3)cc2)CC1`: the Potency entry in assay [1] and in assay [2] was “inactive” throughout.
As for `Cc1ccc(-c2ccc(=O)n(CCN)n2)cc1`, the Potency result in assay [1] and in assay [2] was “inactive” each time.
Consider `C=C(C)C(=O)O[C@H]1/C(C=O)=C\CC/C(CO)=C/[C@H]2OC(=O)C(=C)[C@@H]2[C@@H]1OC`, for which the Potency result in assay [1] and in assay [2] was “inactive” each time.
As for `CN(C)CCCCC(=O)Nc1ccc(NC(=S)NC(=O)c2ccc(C(C)(C)C)cc2)cc1`, the Potency entry in assay [1] and in assay [2] was “inactive” in each case.
`Cc1cc(C)n2ncc(C(=O)Nc3ccc4c(c3)CCC4)c2n1`: the Potency result in assay [1] and in assay [2] was “inactive” each time.
For the compound `Cc1ccnc(NC(=S)NCCNc2cccc(C(F)(F)F)c2)c1`, the Potency result in assay [1] and in assay [2] was “inactive” each time.
For the compound `CCOc1cccc(-c2cc(-c3n[nH]c(=O)n3CC)c3ccccc3n2)c1`, the Potency result in assay [1] and in assay [2] was “inactive” in each case.
As for `O=C1CCCC2=C1C1(CCCC1)N=C(Nc1nc3cc(-c4ccccc4)ccc3o1)N2`, the Potency result in assay [1] and in assay [2] was “inactive” throughout.
Take `O=Cc1ccc(N2CCN(S(=O)(=O)c3ccc4c(c3)CC(=O)N4)CC2)cc1`: the Potency result in assay [1] and in assay [2] was “inactive” throughout.
For the compound `CCCCCCNC(=O)Nc1nnc(-c2ccncc2)s1`, the Potency entry in assay [1] and in assay [2] was “inactive” throughout.
For `c1nc(OCc2cnc[nH]2)c2cc(-c3ccc4c(c3)OCO4)ccc2n1`, the Potency result in assay [1] and in assay [2] was “inactive” in each case.
For `O=C(Cc1ccc(Cl)c(Cl)c1)Nc1ccc([S+](=O)([O-])Nc2ccccn2)cc1`, the Potency result in assay [1] and in assay [2] was “inactive” in each case.
As to `Cc1cc(NC(=O)Nc2cccc(-c3ccncc3)n2)ccc1Br`, the Potency entry in assay [1] and in assay [2] was “inactive” each time.
With `CCc1nn2c(=O)cc(NC3CNC3)nc2s1`, the Potency result in assay [1] and in assay [2] was “inactive” in each case.
